The text below walks through data of PubChem BioAssay (EPA / NIEHS).

Read-out in test [1]: Tumor necrosis factor receptor superfamily member 6 (Homo sapiens) (UniProt P25445)
In words: LTEA_HepaRG_FAS: Life Technologies and Expression Analysis (LTEA) Assay for Fas cell surface death receptor (FAS) using HepaRG (AID 2283447). As to conditions: mRNA level, 48 h; actives raise or lower the signal. Put shortly:
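Differentiated human HepaRG cells, pre-cultured 48 h, were exposed in duplicate for 48 h to 8-point half-log concentrations (top 100 uM, 0.5% DMSO) in serum-free induction medium; FAS mRNA measured by qRT-PCR, normalized to ACTB/GAPDH/POLR2A, bidirectional fit versus DMSO.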

Read-out in test [2]: Fatty acid synthase (Homo sapiens) (UniProt P49327)
Kind of test: LTEA_HepaRG_FASN: Life Technologies and Expression Analysis (LTEA) Assay for Fatty Acid Synthase (FASN) using HepaRG (AID 2283448). Particulars: mRNA level, 48 h; actives raise or lower the signal. Put shortly: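 HepaRG, 48 h exposure, 8-pt half-log series top 100 uM, 0.5% DMSO vehicle, duplicates. Readout: FASN transcript by Fluidigm qRT-PCR; housekeeping-normalized; bidirectional curve fit vs DMSO baseline.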

Read-out in test [3]: Cyclin D2 (CCND2), CCND2 (gene 894)
Kind of test: LTEA_HepaRG_CCND2: Life Technologies and Expression Analysis (LTEA) Assay for Cyclin D2 (CCND2) using HepaRG (AID 2283449).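 Note: CCND2 transcript measured by TaqMan qRT-PCR and normalised to three housekeeping genes.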 Particulars: mRNA level, 48 h; actives raise or lower the signal. Put shortly: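 In this HepaRG study, an eight-point concentration series (max 100 uM, 0.5% DMSO) is applied for 48 h. CCND2 mRNA change is derived by qRT-PCR normalised to ACTB, GAPDH and POLR2A.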

Read-out in test [4]: Cyclin Dependent Kinase Inhibitor 1A (CDKN1A), CDKN1A (gene 1026)
In words: LTEA_HepaRG_CDKN1A: Life Technologies and Expression Analysis (LTEA) Assay for Cyclin Dependent Kinase Inhibitor 1A (CDKN1A) using HepaRG (AID 2283450). As to conditions: mRNA level, 48 h; actives raise or lower the signal. The gist of the method: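 HepaRG, 48 h dosing, 8-pt half-log series from 100 uM top, 0.5% DMSO vehicle, duplicates. Readout: TaqMan qRT-PCR of CDKN1A transcript, housekeeping-normalized (ACTB, GAPDH, POLR2A). Up/down curve fit relative to DMSO.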

Read-out in test [5]: Cyclin D1 (CCND1), CCND1 (gene 595)
Kind of test: LTEA_HepaRG_CCND1: Life Technologies and Expression Analysis (LTEA) Assay for Cyclin D1 (CCND1) using HepaRG (AID 2283451). As to conditions: mRNA level, 48 h; actives raise or lower the signal. Put shortly: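 qRT-PCR (Fluidigm 96.96 array) read-out of transcript level, housekeeping-normalized (ACTB/GAPDH/POLR2A). HepaRG cells, 48 h chemical exposure, 8-point half-log series from 100 uM, 0.5% DMSO vehicle; gain or loss relative to DMSO baseline.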

Read-out in test [6]: catalase (CAT), CAT (gene 847)
Kind of test: LTEA_HepaRG_CAT: Life Technologies and Expression Analysis (LTEA) Assay for catalase (CAT) using HepaRG (AID 2283452). Particulars: mRNA level, 48 h; actives raise or lower the signal. Put shortly: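 Differentiated HepaRG cells in serum-free induction medium were dosed 48 h in duplicate, eight half-log concentrations from 100 uM in 0.5% DMSO. Transcript measured by TaqMan qRT-PCR, normalised to ACTB/GAPDH/POLR2A, fitted bidirectionally against DMSO.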

Read-out in test [7]: flavin-containing dimethylaniline monooxygenases 3 (FMO3), FMO3 (gene 2328)
In words: LTEA_HepaRG_FMO3: Life Technologies and Expression Analysis (LTEA) Assay for flavin-containing dimethylaniline monooxygenases 3 (FMO3) using HepaRG (AID 2283453). As to conditions: mRNA level, 48 h; actives raise or lower the signal. Put shortly: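 Eight-point concentration-response in serum-free HepaRG cultures (top 100 uM, 0.5% DMSO, 48 h). Read-out: FMO3 mRNA level normalized to three endogenous control genes, fitted bidirectionally versus vehicle.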

Read-out in test [8]: Cytochrome P450 (CYP1A1), CYP1A1 (gene 1543)
Kind of test: LTEA_HepaRG_CYP1A1: Life Technologies and Expression Analysis (LTEA) Assay for Cytochrome P450 (CYP1A1) using HepaRG (AID 2283454). As to conditions: mRNA level, 48 h; actives raise or lower the signal. The gist of the method: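 qRT-PCR read-out: CYP1A1 transcript normalized to three housekeeping genes, fitted bidirectionally against 0.5% DMSO vehicle baseline. Human HepaRG cells, 48 h chemical exposure, 8-point half-log series topping at 100 uM.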

Read-out in test [9]: CFLAR gene, CFLAR (gene 8837)
Kind of test: LTEA_HepaRG_CFLAR: Life Technologies and Expression Analysis (LTEA) Assay for CFLAR gene using HepaRG (AID 2283455). Particulars: mRNA level, 48 h; actives raise or lower the signal. The gist of the method: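 Gain- or loss-of-signal changes in CFLAR transcript were fitted bidirectionally relative to 0.5% DMSO. Cells (HepaRG, duplicate wells) were dosed for 48 h across eight half-log concentrations topping at 100 uM; quantitation by TaqMan qRT-PCR.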

Read-out in test [10]: Forkhead box O1 (FOXO1), FOXO1 (gene 2308)
Kind of test: LTEA_HepaRG_FOXO1: Life Technologies and Expression Analysis (LTEA) Assay for Forkhead box O1 (FOXO1) using HepaRG (AID 2283456). Particulars: mRNA level, 48 h; actives raise or lower the signal. The gist of the method:
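Using one lot of HepaRG hepatic cells kept in 0.5% DMSO, the team applied test chemicals in duplicate, half-log dilutions from 100 uM, for 48 h. Expression, normalised to ACTB/GAPDH/POLR2A, was compared with vehicle in either direction.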

Read-out in test [11]: growth arrest and DNA damage 45 (GADD45A), GADD45A (gene 1647)
In words: LTEA_HepaRG_GADD45A: Life Technologies and Expression Analysis (LTEA) Assay for growth arrest and DNA damage 45 (GADD45A) using HepaRG (AID 2283458). Particulars: mRNA level, 48 h; actives raise or lower the signal. The gist of the method: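 HepaRG, 48 h exposure, 8 conc. (top 100 uM, half-log steps), 0.5% DMSO vehicle, duplicates. Read-out: qRT-PCR mRNA level, housekeeping-normalized (ACTB/GAPDH/POLR2A). Curves fit bidirectionally vs DMSO baseline.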

Read-out in test [12]: Forkhead box O3 (FOXO3), FOXO3 (gene 2309)
Kind of test: LTEA_HepaRG_FOXO3: Life Technologies and Expression Analysis (LTEA) Assay for Forkhead box O3 (FOXO3) using HepaRG (AID 2283459). As to conditions: mRNA level, 48 h; actives raise or lower the signal. The gist of the method: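 Gene-expression endpoint: FOXO3 transcript level by qRT-PCR in HepaRG cultures treated 48 h with chemicals up to 100 uM (half-log, 0.5% DMSO vehicle).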

Read-out in test [13]: ABC Transporter (ABCB1), ABCB1 (gene 5243)
In words: LTEA_HepaRG_ABCB1: Life Technologies and Expression Analysis (LTEA) Assay for ABC Transporter (ABCB1) using HepaRG (AID 2283460). Particulars: mRNA level, 48 h; actives raise or lower the signal. Put shortly: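 Human liver HepaRG line treated 48 h with up to 100 uM compound (eight half-log points, 0.5% DMSO); ABCB1 mRNA change fitted bidirectionally against DMSO controls.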

Read-out in test [14]: growth arrest and DNA damage 45 (GADD45B), GADD45B (gene 4616)
Kind of test: LTEA_HepaRG_GADD45B: Life Technologies and Expression Analysis (LTEA) Assay for growth arrest and DNA damage 45 (GADD45B) using HepaRG (AID 2283461). As to conditions: mRNA level, 48 h; actives raise or lower the signal. The gist of the method: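 qRT-PCR read-out (Fluidigm TaqMan, housekeeping-normalized) of mRNA change in human HepaRG cells after 48 h chemical exposure; 8-point curve, top 100 uM, half-log steps, 0.5% DMSO vehicle; gain or loss fitted relative to DMSO baseline.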

Read-out in test [15]: ABC Transporter (ABCC3), ABCC3 (gene 8714)
In words: LTEA_HepaRG_ABCC3: Life Technologies and Expression Analysis (LTEA) Assay for ABC Transporter (ABCC3) using HepaRG (AID 2283462). As to conditions: mRNA level, 48 h; actives raise or lower the signal. The gist of the method: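 qRT-PCR read-out of ABCC3 transcript, normalized to three housekeeping genes (ACTB, GAPDH, POLR2A), after 48 h chemical exposure of human HepaRG cells. Eight half-log concentrations, highest 100 uM, in 0.5% DMSO; gain or loss fitted relative to DMSO baseline.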

Read-out in test [16]: ABC Transporter (ABCB11), ABCB11 (gene 8647)
Kind of test: LTEA_HepaRG_ABCB11: Life Technologies and Expression Analysis (LTEA) Assay for ABC Transporter (ABCB11) using HepaRG (AID 2283463). As to conditions: mRNA level, 48 h; actives raise or lower the signal. The gist of the method: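 Using HepaRG cultures held in 0.5% DMSO, chemicals were tested at half-log dilutions from 100 uM for 48 h. Induction or suppression of ABCB11 mRNA, normalized to ACTB, GAPDH and POLR2A, was fitted bidirectionally against vehicle.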

Read-out in test [17]: ABC Transporter (ABCC2), ABCC2 (gene 1244)
In words: LTEA_HepaRG_ABCC2: Life Technologies and Expression Analysis (LTEA) Assay for ABC Transporter (ABCC2) using HepaRG (AID 2283464). As to conditions: mRNA level, 48 h; actives raise or lower the signal. Put shortly: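 qRT-PCR (TaqMan, Fluidigm array) read-out of ABCC2 mRNA, normalized to three housekeeping genes. Differentiated HepaRG cells were treated 48 h in serum-free induction medium with 8-point half-log series from 100 uM in 0.5% DMSO; curves fitted bidirectionally relative to DMSO.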

Read-out in test [18]: Broad substrate specificity ATP-binding cassette transporter ABCG2 (Homo sapiens) (UniProt Q9UNQ0)
Kind of test: LTEA_HepaRG_ABCG2: Life Technologies and Expression Analysis (LTEA) Assay for ABC Transporter (ABCG2) using HepaRG (AID 2283465). Particulars: mRNA level, 48 h; actives raise or lower the signal. Put shortly:
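Gene expression of ABCG2 in HepaRG liver cells is quantified by qRT-PCR following 48 h exposure across an eight-point series topping at 100 uM. Values come from bidirectional fitting relative to DMSO vehicle.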

Read-out in test [19]: ATP-citrate lyase (ACLY), ACLY (gene 47)
Kind of test: LTEA_HepaRG_ACLY: Life Technologies and Expression Analysis (LTEA) Assay for ATP-citrate lyase (ACLY) using HepaRG (AID 2283466). As to conditions: mRNA level, 48 h; actives raise or lower the signal. The gist of the method: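 ACLY expression changes in human HepaRG liver cells are quantified by qRT-PCR after 48 h exposure to test chemicals (maximum 100 uM, half-log steps). Values are fitted in both directions relative to 0.5% DMSO vehicle.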

A short description of test [20]: CEETOX_H295R_TESTO: CeeTox H295R High-throughput Steroidogenesis Assay for Testosterone (TESTO) (AID 2283457). Particulars: actives raise or lower the signal. The gist of the method:
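Readout: testosterone quantified by HPLC-MS/MS (C18, ESI positive) after MTBE liquid-liquid extraction of culture medium. Cells were H295R, 48 h chemical exposure per OECD 456 with modifications. Gain or loss of signal fitted relative to DMSO.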

Activity calls are given as the source filed them. Rule for the calls: active = hit-call score of the fitted dose curve at least 0.9, where 1 is the maximum; inactive = score below 0.9.

Broad substrate specificity ATP-binding cassette transporter ABCG2 (Homo sapiens), sequence (Q9UNQ0 whole entry, looked up): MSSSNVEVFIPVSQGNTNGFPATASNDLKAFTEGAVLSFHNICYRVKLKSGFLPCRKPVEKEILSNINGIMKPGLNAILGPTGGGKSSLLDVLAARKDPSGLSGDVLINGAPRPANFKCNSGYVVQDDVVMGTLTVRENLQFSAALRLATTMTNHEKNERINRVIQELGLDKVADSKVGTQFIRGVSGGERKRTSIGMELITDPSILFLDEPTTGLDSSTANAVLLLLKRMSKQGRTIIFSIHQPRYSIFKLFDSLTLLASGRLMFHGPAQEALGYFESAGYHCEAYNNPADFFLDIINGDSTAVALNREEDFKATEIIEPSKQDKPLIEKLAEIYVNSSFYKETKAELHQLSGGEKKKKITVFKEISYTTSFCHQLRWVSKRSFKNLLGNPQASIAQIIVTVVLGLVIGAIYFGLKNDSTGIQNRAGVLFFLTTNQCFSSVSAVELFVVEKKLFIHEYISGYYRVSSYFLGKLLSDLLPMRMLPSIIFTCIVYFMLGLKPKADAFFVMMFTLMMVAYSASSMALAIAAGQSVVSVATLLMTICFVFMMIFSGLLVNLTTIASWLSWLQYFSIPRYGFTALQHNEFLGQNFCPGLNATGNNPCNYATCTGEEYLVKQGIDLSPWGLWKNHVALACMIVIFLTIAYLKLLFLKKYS
Fatty acid synthase (Homo sapiens), sequence (P49327 whole entry, looked up): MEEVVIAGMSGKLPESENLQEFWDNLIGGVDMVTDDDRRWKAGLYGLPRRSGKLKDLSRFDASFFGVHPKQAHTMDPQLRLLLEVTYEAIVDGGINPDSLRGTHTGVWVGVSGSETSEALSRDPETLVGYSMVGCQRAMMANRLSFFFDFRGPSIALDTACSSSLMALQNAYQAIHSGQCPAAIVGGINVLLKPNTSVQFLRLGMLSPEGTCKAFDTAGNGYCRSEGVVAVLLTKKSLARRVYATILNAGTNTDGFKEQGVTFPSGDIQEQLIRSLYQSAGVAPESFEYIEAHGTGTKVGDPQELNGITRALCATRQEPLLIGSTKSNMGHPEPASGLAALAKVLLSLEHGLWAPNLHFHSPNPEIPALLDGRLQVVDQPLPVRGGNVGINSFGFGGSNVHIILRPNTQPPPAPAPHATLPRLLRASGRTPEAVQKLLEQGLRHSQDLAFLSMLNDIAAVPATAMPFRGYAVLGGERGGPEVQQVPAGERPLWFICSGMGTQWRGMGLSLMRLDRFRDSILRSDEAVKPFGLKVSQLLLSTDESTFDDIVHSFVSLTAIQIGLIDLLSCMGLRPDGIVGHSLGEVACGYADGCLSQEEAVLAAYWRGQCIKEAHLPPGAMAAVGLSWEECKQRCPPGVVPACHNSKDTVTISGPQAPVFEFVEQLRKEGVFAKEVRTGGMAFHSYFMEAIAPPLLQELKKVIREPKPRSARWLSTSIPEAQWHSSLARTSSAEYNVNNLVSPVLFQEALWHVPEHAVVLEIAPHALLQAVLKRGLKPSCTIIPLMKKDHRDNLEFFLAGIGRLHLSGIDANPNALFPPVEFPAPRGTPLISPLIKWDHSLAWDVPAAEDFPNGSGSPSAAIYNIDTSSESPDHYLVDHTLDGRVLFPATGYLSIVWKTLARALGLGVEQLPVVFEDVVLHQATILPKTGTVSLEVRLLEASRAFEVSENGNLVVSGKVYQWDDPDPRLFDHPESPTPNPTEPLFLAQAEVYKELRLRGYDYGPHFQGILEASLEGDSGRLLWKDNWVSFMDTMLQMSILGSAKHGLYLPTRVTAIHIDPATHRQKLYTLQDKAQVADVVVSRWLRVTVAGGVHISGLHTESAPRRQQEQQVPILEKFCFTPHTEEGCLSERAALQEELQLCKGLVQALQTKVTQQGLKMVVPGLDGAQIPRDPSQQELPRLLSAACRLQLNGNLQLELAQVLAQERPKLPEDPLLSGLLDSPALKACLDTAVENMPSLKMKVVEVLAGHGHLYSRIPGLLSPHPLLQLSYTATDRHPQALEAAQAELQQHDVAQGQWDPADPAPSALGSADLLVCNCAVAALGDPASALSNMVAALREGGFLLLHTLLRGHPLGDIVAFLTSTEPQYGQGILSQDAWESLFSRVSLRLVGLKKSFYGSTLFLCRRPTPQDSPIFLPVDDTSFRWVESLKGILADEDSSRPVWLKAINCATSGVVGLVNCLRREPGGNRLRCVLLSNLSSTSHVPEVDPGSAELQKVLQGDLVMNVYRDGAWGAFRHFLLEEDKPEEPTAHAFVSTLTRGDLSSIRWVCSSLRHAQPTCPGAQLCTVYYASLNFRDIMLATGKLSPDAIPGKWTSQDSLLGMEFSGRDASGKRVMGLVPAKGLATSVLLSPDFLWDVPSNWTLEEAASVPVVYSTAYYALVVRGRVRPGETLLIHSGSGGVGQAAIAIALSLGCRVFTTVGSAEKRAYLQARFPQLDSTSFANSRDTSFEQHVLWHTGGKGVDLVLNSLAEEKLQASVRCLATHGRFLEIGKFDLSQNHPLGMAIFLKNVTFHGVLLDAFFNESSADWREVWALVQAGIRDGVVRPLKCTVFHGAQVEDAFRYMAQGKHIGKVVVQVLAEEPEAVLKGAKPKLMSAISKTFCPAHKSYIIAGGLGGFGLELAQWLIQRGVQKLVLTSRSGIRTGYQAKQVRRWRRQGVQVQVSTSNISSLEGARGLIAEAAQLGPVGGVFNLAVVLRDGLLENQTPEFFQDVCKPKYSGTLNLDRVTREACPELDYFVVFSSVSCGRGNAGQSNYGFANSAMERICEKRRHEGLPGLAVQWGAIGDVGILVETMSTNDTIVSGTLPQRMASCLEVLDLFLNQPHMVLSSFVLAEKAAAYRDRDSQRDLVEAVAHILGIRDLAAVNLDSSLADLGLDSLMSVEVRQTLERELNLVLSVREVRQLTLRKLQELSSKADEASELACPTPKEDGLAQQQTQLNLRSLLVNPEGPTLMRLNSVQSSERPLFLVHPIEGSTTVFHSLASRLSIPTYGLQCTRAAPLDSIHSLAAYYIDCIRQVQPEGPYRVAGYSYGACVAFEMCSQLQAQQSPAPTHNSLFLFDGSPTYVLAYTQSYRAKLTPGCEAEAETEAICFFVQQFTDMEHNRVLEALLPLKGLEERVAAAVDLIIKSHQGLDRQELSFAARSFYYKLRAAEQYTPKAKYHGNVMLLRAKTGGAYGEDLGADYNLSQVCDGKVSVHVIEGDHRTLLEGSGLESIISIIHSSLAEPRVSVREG

Consider `C1CNCCN1`, for which the result in test [1], in test [2], in test [3], in test [4], in test [5] and in test [6] was inactive. In addition, the outcome in test [7], in test [9], in [10], in test [11], in [12] and in [13] was inactive. The compound was called inactive in [14], in test [15], in test [16], in test [17], in [18] and in test [19]. The AC50 (commonly the midpoint of the concentration-response curve, whichever way the signal moves) in test [8] is 73.1 µM (active).
As for `C=CC(=O)OCCCCCCOC(=O)C=C`, the outcome in test [20] was inactive.
In the case of `Nc1ccc(C(=O)O)cc1`, the call in test [1], in test [2], in test [3], in test [4], in test [5] and in test [6] was inactive. Further, the result in test [7], in test [9], in test [10], in test [11], in test [12] and in test [13] was inactive. The compound was called inactive in test [14], in test [15], in test [16], in [17], in [18] and in test [19]. Further, in test [8], the half-maximal activity concentration (AC50) is 77 µM (active).
Take `Cc1ccc([N+](=O)[O-])cc1N`: the call in [1], in [4], in test [5], in [6], in test [7] and in [9] was inactive. For the same compound, the outcome in test [10], in test [11], in test [12], in test [13], in test [14] and in [15] was inactive. Moreover, the call in test [16], in test [17], in test [18] and in test [19] was inactive. Moreover, the AC50 in test [8] is 25 µM (active).
`COc1ccc(C(=O)c2ccccc2)c(O)c1`: the result in [20] was inactive.
In the case of `CCOC(=O)C1=NN(c2ccc(Cl)cc2Cl)C(C)(C(=O)OCC)C1` (stereo not drawn), the compound was classed as inactive in [20].
